From article PMC7862700, “An all-to-all approach to the identification of sequence-specific readers for epigenetic DNA modifications on cytosine”

Key:
Assay in all cases: DAPPL (digital affinity profiling via proximity ligation, sequencing); 10 mM Tris-HCl pH 7.5, 50 mM NaCl, 1 mM DTT, 4% glycerol, room temperature, 30 min; GST-TFs on glutathione beads, 16-mer random dsDNA library, 0.1% formaldehyde crosslink after washing; high values mean tight binding
Conditions in all cases: protein: recombinant; tags: N-terminal GST; dsDNA, one strand shown
ERF = molecular target: T1, ERF (Homo sapiens, UniProt P50548 1-548)
T1 sequence: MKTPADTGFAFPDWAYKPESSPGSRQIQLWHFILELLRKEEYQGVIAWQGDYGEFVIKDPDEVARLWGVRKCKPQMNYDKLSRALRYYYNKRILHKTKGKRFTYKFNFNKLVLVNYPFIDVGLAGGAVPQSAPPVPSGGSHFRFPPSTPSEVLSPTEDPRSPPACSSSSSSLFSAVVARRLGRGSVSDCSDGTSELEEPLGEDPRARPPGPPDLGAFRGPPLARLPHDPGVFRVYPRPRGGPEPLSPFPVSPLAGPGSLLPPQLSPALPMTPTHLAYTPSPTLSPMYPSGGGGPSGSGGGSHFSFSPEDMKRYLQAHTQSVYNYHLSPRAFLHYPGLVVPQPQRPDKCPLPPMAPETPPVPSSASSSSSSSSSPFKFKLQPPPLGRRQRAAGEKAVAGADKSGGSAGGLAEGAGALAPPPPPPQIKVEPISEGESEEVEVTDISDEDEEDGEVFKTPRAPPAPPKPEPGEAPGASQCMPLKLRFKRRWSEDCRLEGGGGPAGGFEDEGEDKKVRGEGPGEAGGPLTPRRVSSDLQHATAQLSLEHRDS
Summary of the method: (§1)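 Beads coated with glutathione captured GST-fused human transcription factors that had been expressed in yeast, and the factors were then given DNA barcodes and pooled with a tag-only sample. The pools were incubated with 200 nmole of a random double-stranded 16-mer DNA library in Tris/NaCl/DTT/glycerol buffer for 30 min at room temperature, washed, crosslinked with 0.1% formaldehyde and proximity-ligated with BsaI/T4 ligase at 37 °C for 1 h. PCR amplification and Illumina NextSeq500 sequencing came last. Binding signal is each hexamer's read frequency for a factor divided by its frequency for the tag-only sample.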

ETV3L = molecular target: T2, ETV3L (Homo sapiens, UniProt Q6ZN32 1-361)
T2 sequence: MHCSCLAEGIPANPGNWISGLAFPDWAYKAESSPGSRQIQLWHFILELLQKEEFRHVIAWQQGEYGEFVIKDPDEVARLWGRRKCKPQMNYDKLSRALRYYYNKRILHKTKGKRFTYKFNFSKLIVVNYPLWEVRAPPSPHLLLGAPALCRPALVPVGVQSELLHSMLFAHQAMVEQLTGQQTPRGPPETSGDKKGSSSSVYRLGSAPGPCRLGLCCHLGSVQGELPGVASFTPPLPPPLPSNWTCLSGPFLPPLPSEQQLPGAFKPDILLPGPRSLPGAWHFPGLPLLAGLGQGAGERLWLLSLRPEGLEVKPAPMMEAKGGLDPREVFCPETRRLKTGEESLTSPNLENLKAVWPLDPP
Summary of the method: as §1

ETS2 = molecular target: T3, ETS2 (Homo sapiens, UniProt P15036 1-469)
T3 sequence: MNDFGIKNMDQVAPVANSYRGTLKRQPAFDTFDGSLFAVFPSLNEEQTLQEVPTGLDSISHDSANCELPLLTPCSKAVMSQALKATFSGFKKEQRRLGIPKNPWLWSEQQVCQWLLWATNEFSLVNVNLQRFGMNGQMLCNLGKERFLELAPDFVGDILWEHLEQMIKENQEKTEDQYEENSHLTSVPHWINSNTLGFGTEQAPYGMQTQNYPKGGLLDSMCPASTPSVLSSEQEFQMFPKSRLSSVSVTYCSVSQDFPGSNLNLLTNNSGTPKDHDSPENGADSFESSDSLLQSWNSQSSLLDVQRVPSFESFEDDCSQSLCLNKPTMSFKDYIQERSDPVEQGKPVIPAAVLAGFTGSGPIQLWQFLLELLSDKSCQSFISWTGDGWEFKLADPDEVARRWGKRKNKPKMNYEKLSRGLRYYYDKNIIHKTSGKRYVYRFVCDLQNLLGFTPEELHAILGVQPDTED
Summary of the method: as §1

SPDEF = molecular target: T4, SPDEF (Homo sapiens, UniProt O95238 1-335)
T4 sequence: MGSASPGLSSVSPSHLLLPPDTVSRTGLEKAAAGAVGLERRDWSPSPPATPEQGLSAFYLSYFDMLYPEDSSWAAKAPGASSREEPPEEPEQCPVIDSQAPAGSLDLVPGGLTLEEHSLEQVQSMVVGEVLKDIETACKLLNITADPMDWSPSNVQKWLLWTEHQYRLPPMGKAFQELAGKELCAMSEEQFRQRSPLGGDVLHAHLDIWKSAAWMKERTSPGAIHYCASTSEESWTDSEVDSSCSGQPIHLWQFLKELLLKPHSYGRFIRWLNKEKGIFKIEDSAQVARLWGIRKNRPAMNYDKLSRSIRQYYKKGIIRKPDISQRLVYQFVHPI
Summary of the method: as §1

ETV7 = molecular target: T5, ETV7 (Homo sapiens, UniProt Q9Y603 1-341)
T5 sequence: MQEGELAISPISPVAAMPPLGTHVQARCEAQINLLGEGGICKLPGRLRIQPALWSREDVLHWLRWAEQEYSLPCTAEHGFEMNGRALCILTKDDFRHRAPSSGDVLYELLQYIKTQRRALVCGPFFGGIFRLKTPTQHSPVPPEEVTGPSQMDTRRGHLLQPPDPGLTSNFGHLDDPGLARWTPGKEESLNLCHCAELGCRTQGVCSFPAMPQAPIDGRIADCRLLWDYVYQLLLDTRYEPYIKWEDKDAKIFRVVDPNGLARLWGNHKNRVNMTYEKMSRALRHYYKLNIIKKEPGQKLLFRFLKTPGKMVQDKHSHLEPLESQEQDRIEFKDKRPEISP
Summary of the method: as §1

ELF5 = molecular target: T6, ELF5 (Homo sapiens, UniProt Q9UKW6-2 1-255)
T6 sequence: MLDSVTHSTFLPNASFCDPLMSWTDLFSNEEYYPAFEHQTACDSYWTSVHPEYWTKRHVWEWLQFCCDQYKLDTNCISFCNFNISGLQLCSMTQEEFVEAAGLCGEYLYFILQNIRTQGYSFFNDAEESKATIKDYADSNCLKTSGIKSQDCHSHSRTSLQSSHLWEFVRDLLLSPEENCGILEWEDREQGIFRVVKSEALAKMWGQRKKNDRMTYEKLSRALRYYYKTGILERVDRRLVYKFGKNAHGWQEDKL
Summary of the method: as §1

ETV3 = molecular target: T7, ETV3 (Homo sapiens, UniProt P41162-2 1-143)
T7 sequence: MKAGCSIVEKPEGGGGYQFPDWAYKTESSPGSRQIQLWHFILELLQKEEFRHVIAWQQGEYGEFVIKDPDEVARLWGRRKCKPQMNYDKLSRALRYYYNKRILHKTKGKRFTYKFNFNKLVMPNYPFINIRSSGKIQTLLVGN
Summary of the method: as §1

ETV6 = ETV6 (Homo sapiens, UniProt P41212 1-452)
Summary of the method: as §1

Chain of ETV6 (P41212 whole entry): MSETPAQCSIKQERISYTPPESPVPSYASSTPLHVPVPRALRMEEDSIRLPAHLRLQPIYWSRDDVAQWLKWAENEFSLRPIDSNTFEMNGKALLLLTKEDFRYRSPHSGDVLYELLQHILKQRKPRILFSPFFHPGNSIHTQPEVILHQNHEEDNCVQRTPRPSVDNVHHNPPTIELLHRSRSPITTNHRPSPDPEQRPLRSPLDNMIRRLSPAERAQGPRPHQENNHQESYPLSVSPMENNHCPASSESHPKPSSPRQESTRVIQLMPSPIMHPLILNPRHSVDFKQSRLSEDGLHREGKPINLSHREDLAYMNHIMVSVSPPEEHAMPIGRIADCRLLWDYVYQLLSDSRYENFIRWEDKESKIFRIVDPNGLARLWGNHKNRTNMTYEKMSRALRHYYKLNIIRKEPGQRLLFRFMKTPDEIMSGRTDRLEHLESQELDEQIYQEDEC

Sequence	binding signal (ERF)	binding signal (ETV3L)	binding signal (ETS2)	binding signal (SPDEF)	binding signal (ETV7)	binding signal (ELF5)	binding signal (ETV3)	binding signal (ETV6)
GGTCTT	1.22 fold enrichment (6-mer frequency, TF over GST control)	1.07 fold enrichment (6-mer frequency, TF over GST control)	1.23 fold enrichment (6-mer frequency, TF over GST control)	1.12 fold enrichment (6-mer frequency, TF over GST control)	1.19 fold enrichment (6-mer frequency, TF over GST control)	1.2 fold enrichment (6-mer frequency, TF over GST control)	1.16 fold enrichment (6-mer frequency, TF over GST control)	–
GATGAT	1.5 fold enrichment (6-mer frequency, TF over GST control)	1.31 fold enrichment (6-mer frequency, TF over GST control)	1.23 fold enrichment (6-mer frequency, TF over GST control)	1.32 fold enrichment (6-mer frequency, TF over GST control)	1.36 fold enrichment (6-mer frequency, TF over GST control)	1.24 fold enrichment (6-mer frequency, TF over GST control)	1.39 fold enrichment (6-mer frequency, TF over GST control)	1.3 fold enrichment (6-mer frequency, TF over GST control)
TAAATG	1.24 fold enrichment (6-mer frequency, TF over GST control)	1.39 fold enrichment (6-mer frequency, TF over GST control)	1.38 fold enrichment (6-mer frequency, TF over GST control)	1.35 fold enrichment (6-mer frequency, TF over GST control)	1.31 fold enrichment (6-mer frequency, TF over GST control)	1.16 fold enrichment (6-mer frequency, TF over GST control)	1.31 fold enrichment (6-mer frequency, TF over GST control)	1.31 fold enrichment (6-mer frequency, TF over GST control)
AATACT	1.19 fold enrichment (6-mer frequency, TF over GST control)	1.24 fold enrichment (6-mer frequency, TF over GST control)	1.23 fold enrichment (6-mer frequency, TF over GST control)	1.15 fold enrichment (6-mer frequency, TF over GST control)	1.31 fold enrichment (6-mer frequency, TF over GST control)	1.37 fold enrichment (6-mer frequency, TF over GST control)	1.28 fold enrichment (6-mer frequency, TF over GST control)	1.4 fold enrichment (6-mer frequency, TF over GST control)
GACTTC	2.25 fold enrichment (6-mer frequency, TF over GST control)	2.41 fold enrichment (6-mer frequency, TF over GST control)	2.58 fold enrichment (6-mer frequency, TF over GST control)	2.13 fold enrichment (6-mer frequency, TF over GST control)	2.2 fold enrichment (6-mer frequency, TF over GST control)	2.99 fold enrichment (6-mer frequency, TF over GST control)	2.6 fold enrichment (6-mer frequency, TF over GST control)	2.64 fold enrichment (6-mer frequency, TF over GST control)
ATATAG	1.12 fold enrichment (6-mer frequency, TF over GST control)	1.11 fold enrichment (6-mer frequency, TF over GST control)	1.11 fold enrichment (6-mer frequency, TF over GST control)	1.14 fold enrichment (6-mer frequency, TF over GST control)	1.24 fold enrichment (6-mer frequency, TF over GST control)	1.13 fold enrichment (6-mer frequency, TF over GST control)	1.19 fold enrichment (6-mer frequency, TF over GST control)	1.17 fold enrichment (6-mer frequency, TF over GST control)
CCAATT	1.23 fold enrichment (6-mer frequency, TF over GST control)	1.24 fold enrichment (6-mer frequency, TF over GST control)	1.25 fold enrichment (6-mer frequency, TF over GST control)	1.19 fold enrichment (6-mer frequency, TF over GST control)	1.21 fold enrichment (6-mer frequency, TF over GST control)	1.14 fold enrichment (6-mer frequency, TF over GST control)	1.23 fold enrichment (6-mer frequency, TF over GST control)	1.24 fold enrichment (6-mer frequency, TF over GST control)
GCTGAT	1.07 fold enrichment (6-mer frequency, TF over GST control)	1.18 fold enrichment (6-mer frequency, TF over GST control)	1.12 fold enrichment (6-mer frequency, TF over GST control)	1.07 fold enrichment (6-mer frequency, TF over GST control)	1.27 fold enrichment (6-mer frequency, TF over GST control)	1.03 fold enrichment (6-mer frequency, TF over GST control)	1.2 fold enrichment (6-mer frequency, TF over GST control)	–
ACCTAA	1.17 fold enrichment (6-mer frequency, TF over GST control)	1.18 fold enrichment (6-mer frequency, TF over GST control)	1.17 fold enrichment (6-mer frequency, TF over GST control)	1.19 fold enrichment (6-mer frequency, TF over GST control)	1.18 fold enrichment (6-mer frequency, TF over GST control)	1.14 fold enrichment (6-mer frequency, TF over GST control)	1.03 fold enrichment (6-mer frequency, TF over GST control)	1.18 fold enrichment (6-mer frequency, TF over GST control)
